Assay results: PubChem BioAssay (NCI)
The panel holds about 83,000 compounds, 20% with a hit somewhere; the sample as a whole holds those more often.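 Plates (96-well) were seeded with cells, treated with compound at one concentration, and incubated for 48 hours before percent growth was determined.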 A number with no mark means an inactive call. Calls of active or inactive are those of the source. Rule for the calls: active = growth percent below 10; inactive = the rest.

Legend:
Test in all cases: NCI-60 one-dose screen, 48 h (100 = growth as untreated, 0 = no growth, -100 = all killed)
NCI-H23 lung = details: 10 µM unless noted
NCI-H226 lung = details: 10 µM unless noted
NCI-H322M lung = details: 10 µM unless noted
HOP-62 NSCLC = details: 10 µM unless noted
NCI-H460 lung = details: 10 µM unless noted
HOP-92 NSCLC = details: 10 µM unless noted
NCI-H522 lung = details: 10 µM unless noted
A549/ATCC NSCLC = details: 10 µM unless noted
786-0 renal = details: 10 µM unless noted
COLO 205 colon = details: 10 µM unless noted
DU-145 prostate = details: 10 µM unless noted
K-562 leukemia = details: 10 µM unless noted
MALME-3M melanoma = details: 10 µM unless noted
MDA-MB-231 breast = details: 10 µM unless noted
RXF 393 renal = details: 10 µM unless noted
SF-268 CNS = details: 10 µM unless noted
SF-295 CNS = details: 10 µM unless noted
SF-539 CNS = details: 10 µM unless noted
UACC-257 melanoma = details: 10 µM
M14 melanoma = details: 10 µM unless noted

SMILES	growth (NCI-H23 lung)	growth (NCI-H226 lung)	growth (NCI-H322M lung)	growth (HOP-62 NSCLC)	growth (NCI-H460 lung)	growth (HOP-92 NSCLC)	growth (NCI-H522 lung)	growth (A549/ATCC NSCLC)	growth (786-0 renal)	growth (COLO 205 colon)	growth (DU-145 prostate)	growth (K-562 leukemia)	growth (MALME-3M melanoma)	growth (MDA-MB-231 breast)	growth (RXF 393 renal)	growth (SF-268 CNS)	growth (SF-295 CNS)	growth (SF-539 CNS)	growth (UACC-257 melanoma)	growth (M14 melanoma)
COc1ccccc1/C=C/C(=O)c1nnn(-c2ccc(C(=O)O)cc2)c1C	87.6%	94.7%	92.1%	110%	96.1%	101%	82.4%	90.3%	93.2%	110%	80.4%	73.7%	86.8%	98.7%	86.6%	87.5%	100%	91.4%	81.5%	77.8%
CCOC(=O)c1c(NC(=O)c2ccc(C(C)(C)C)cc2)sc2cc(OCCN3CCCCC3)ccc12	88.6%	101%	83.1%	91.1%	13.9%	66.1%	96.8%	77%	75.5%	25.6%	71.5%	16%	97%	70.1%	68.1%	90.6%	99.7%	82.1%	100%	89.3%
O=C(/C=C1\C=CN(CCCCF)c2ccccc21)n1ccc2ccccc21	98.5%	91.9%	93.3%	93%	113%	90.9%	94.7%	104%	107%	96.6%	127%	104%	100%	94.9%	126%	121%	106%	98.8%	110%	101%
CCC(=O)Nc1cc(Nc2cc(NC3CC3)n3ncc(C#N)c3n2)ccc1C	15.3%	26.4%	19.4%	24.8%	16.1%	6.91% (active)	27%	26.9%	42%	30.4%	44.7%	22.9%	30.8%	19.5%	-8.35% (active)	35%	21.7%	21.8%	34.2%	14.9%
CN1CCN(c2ccc(NC(=O)Nc3ccc4c(ccn4-c4cccc(C(N)=O)n4)c3)cc2C(F)(F)F)CC1	72.5%	83.6%	58.3%	63.2%	87.2%	119%	71.6%	51.8%	6.16% (active)	44.4%	77.2%	-13.8% (active)	16%	74.8%	-12.9% (active)	82.1%	-54.7% (active)	6.11% (active)	-14% (active)	-47% (active)
CC(=O)c1ccc(NC(=O)COc2ccc(C3SCC(=O)N3c3ccc(Br)cc3)cc2)cc1 (stereo not given)	95.1%	93%	99.1%	93.5%	108%	84.4%	84.8%	93.9%	104%	104%	104%	90.8%	107%	90.6%	99.3%	103%	98%	99.2%	102%	99.9%
Nc1n[nH]c2cccc(C#Cc3cccc(NC(=O)c4cccc(OC(F)(F)F)c4)c3)c12	35.1%	46.8%	77.3%	59.4%	58.1%	-9.3% (active)	49.2%	71.4%	65.3%	49%	71.4%	7.22% (active)	2.17% (active)	17.7%	24.2%	50.9%	73.8%	6.63% (active)	63.1%	31%
O=C1Nc2ccc(Cl)cc2/C1=C/c1ccc(OCc2ccc(Br)cc2F)cc1	98.6%	73.5%	99.6%	101%	103%	95%	100%	102%	102%	103%	101%	91.2%	100%	94.7%	85.3%	98.5%	103%	99.4%	101%	90.1%
N#Cc1c(-c2cccs2)cc(-c2cnccn2)nc1SCC(=O)NNC(=S)Nc1ccc(F)cc1	108%	117%	97.3%	106%	105%	112%	95.5%	100%	99.3%	112%	109%	92.2%	127%	94.5%	141%	106%	106%	98.1%	112%	104%
NC(N)=NS(=O)(=O)c1ccc(N=NC2C(=O)NN(c3ccccc3)C2=O)cc1 (stereo not given)	93.5%	85.6%	101%	110%	101%	68.9%	104%	104%	100%	113%	104%	107%	101%	94.9%	106%	102%	104%	94.8%	120%	99.5%
COc1ccc(-c2nc(SCC(C)C)nc(N/N=C\c3cccc([N+](=O)[O-])c3)c2C#N)cc1	46.4%	38%	38.3%	31.3%	14.1%	16.2%	59.4%	24.8%	4.44% (active)	85.8%	70.5%	57.1%	48.1%	30.5%	18.1%	43.6%	52.7%	8.02% (active)	89%	76.9%
COc1cc(C2CC(c3ccc(Nc4nc(NCCO)nc(Nc5ccc(Cl)cc5)n4)cc3)=Nc3c(N)nc(N)nc3N2)cc(OC)c1OC (stereo not given)	74%	81.7%	82.2%	43.3%	56.3%	43.5%	60.7%	103%	46.9%	90.4%	65.7%	16.4%	85.7%	60.6%	45%	63%	77.6%	80.1%	92.1%	81.2%
CCNC(=O)Oc1ccc(/C(=C(/C)c2ccc(Cl)cc2)c2ccc(OCCN(C)C)cc2)cc1	87%	94.4%	90.5%	80.2%	66.6%	45.1%	88.7%	71.6%	64.3%	82.8%	92.1%	11.7%	13.4%	79.8%	55.8%	75.6%	94.4%	66%	81%	64.2%
O=C(C[n+]1ccnc2ccccc21)c1ccc(O)c(O)c1	63.8%	71.1%	90.8%	90.7%	70.9%	64.8%	-5% (active)	87.1%	44.3%	30.8%	47.3%	16.6%	54.7%	55.3%	17%	85.7%	87.5%	53.1%	57.8%	61.3%
O=C1c2c(c3c4cccnc4[nH]c3c3ccc4ccccc4c23)C(=O)N1CCN1CCCCC1	29.3%	64.6%	69.6%	36.6%	12.5%	70.4%	63%	46.8%	52.6%	69.4%	41.7%	40.5%	77%	96%	70.5%	43.2%	28.5%	54.2%	94%	45.8%
